Measurements: the supplement of paper PMC3334620
Over roughly 33,000 sequences, “E-score (-0.5 to 0.5)” has its median near -0.012; the highest 2% begin near 0.27. The list comes from a sample in which the highest values are over-represented; it also holds similar and randomly drawn sequences.

Each sequence was assayed against T1, Vhr1 (UniProt P40522) (assay: PBM E-score (8-mer binding enrichment) (E-score (-0.5 to 0.5)); higher = stronger / more preferred TF binding). Conditions: protein concentration: 200 nM; construct: GST-full length.
T1 sequence: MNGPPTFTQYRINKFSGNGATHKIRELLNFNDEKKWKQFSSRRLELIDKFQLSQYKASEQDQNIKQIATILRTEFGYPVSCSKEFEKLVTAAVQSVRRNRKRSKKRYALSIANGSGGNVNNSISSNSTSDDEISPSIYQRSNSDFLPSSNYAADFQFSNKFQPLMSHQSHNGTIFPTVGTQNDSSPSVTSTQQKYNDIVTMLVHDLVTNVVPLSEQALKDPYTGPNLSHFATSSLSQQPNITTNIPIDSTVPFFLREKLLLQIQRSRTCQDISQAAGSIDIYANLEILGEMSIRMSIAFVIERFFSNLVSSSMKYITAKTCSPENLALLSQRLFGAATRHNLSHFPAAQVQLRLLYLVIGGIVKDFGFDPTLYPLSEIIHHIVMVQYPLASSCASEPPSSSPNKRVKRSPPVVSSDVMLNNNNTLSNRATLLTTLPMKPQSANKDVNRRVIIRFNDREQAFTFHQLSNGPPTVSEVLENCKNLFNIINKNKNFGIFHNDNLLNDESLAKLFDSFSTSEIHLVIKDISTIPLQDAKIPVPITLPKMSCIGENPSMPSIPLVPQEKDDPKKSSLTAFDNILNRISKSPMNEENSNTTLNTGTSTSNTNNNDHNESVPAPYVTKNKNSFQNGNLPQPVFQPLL
Protocol: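 Universal 'all 10-mer' protein binding microarrays (Agilent AMADID 015681) probed with GST-tagged S. cerevisiae TFs (full-length or DBD) made by in vitro transcription/translation (PURExpress), about 100-200 nM. Bound TF was detected with fluorescent anti-GST. Each ungapped 8-mer (which stands for itself and its reverse complement) is scored by the PBM enrichment score (E-score), a modified Wilcoxon-Mann-Whitney statistic from -0.5 to +0.5, computed with the Universal PBM Analysis Suite. Scale: above 0.35 generally sequence-specific binding.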

| Sequence | PBM E-score |
| --- | --- |
| GGCTCCTA | -0.136 |
| CGGAGTCC | 0.324 |
| ATGACGCG | 0.162 |
| CAGCGCAC | -0.152 |
| AAAGCCAT | -0.0236 |
| ACAGTTCC | -0.00019 |
| CACGGTGA | 0.106 |
| ACTTTGAG | 0.0115 |
| ACATGACG | -0.0758 |
| ACTTCTTC | -0.00857 |
| CATGTAGA | 0.00603 |
| AGTCGGCG | 0.293 |
| AAATCATC | 0.245 |
| AAGAATCA | 0.222 |
| ATAGCTCA | 0.0225 |
| ACCGCCCG | -0.058 |
| GCCCACCA | -0.125 |
| GGTAGTGA | 0.159 |
| GTTGCCTA | -0.162 |
| ACTTGGCG | 0.0405 |
| GCGAAACC | -0.0227 |
| GGTCGAAC | 0.00191 |
| GAATCACA | 0.341 |
| CGGCGTGA | 0.142 |
| ACCCGCGA | 0.144 |

| Sequence | PBM E-score |
| --- | --- |
| CAATCACG | 0.211 |
| AGAGTCAT | 0.45 |
| CTGGCTCC | 0.0343 |
| GAGACACA | 0.14 |
| ATCCTACC | 0.0595 |
| ACAGGCGC | -0.173 |
| AAAGGTCA | -0.173 |
| ACTGGGTA | -0.00457 |
| CCTGAATC | 0.0923 |
| ACATTGAC | 0.0886 |
| ATGTGGTG | 0.227 |
| ATTCTGGG | -0.107 |
| TGCAGCAA | 0.114 |
| CGGAATTA | -0.193 |
| CTTAAGCC | -0.234 |
| ACCGCGGT | 0.0486 |
| ACCGTTCA | -0.0238 |
| CCTGATTC | 0.367 |
| ACATAGTG | 0.314 |
| CCTCGGAG | 0.00615 |
| AGGATCCA | 0.0343 |
| ACATGAGC | 0.0844 |
| AACGACTA | 0.0488 |
| AGCTGCCT | -0.219 |
| GCTGACCC | 0.0256 |

| Sequence | PBM E-score |
| --- | --- |
| TCGAGTCA | 0.399 |
| AGGACTCG | 0.167 |
| AACAGGAT | -0.0425 |
| CCAGCTGC | -0.105 |
| CAGTCATA | 0.291 |
| CCGACTCG | 0.238 |
| CAGTCCGA | 0.126 |
| GCGGGTGA | 0.293 |
| AACCCGCC | 0.136 |
| GAGTCAGA | 0.447 |
| ACAAGTGA | -0.154 |
| ACCCACCA | 0.296 |
| CATCATGA | 0.276 |
| AGTATATG | 0.239 |
| TACTCGCA | 0.263 |
| AGGCTGAG | -0.0574 |
| AACCGCGA | 0.278 |
| CCAATACG | -0.209 |
| AGTCGCCC | 0.346 |
| CCCGTCGG | 0.065 |
| GAAGGATC | -0.0379 |
| CGCGGGCA | 0.287 |
| TCCATGAA | 0.123 |
| AGATTCAA | -0.133 |
| GGTATGAC | 0.231 |

| Sequence | PBM E-score |
| --- | --- |
| CTAATGAA | 0.0817 |
| AGAATCAA | 0.0929 |
| CAAGTCAG | 0.208 |
| ACGAACCA | 0.273 |
| ATTGAGAC | 0.18 |
| ACGTTCGC | -0.141 |
| AGAAAATA | -0.0162 |
| CGTCACGC | -0.208 |
| CTCATATC | 0.203 |
| TACCGCGA | 0.107 |
| CATCATCA | -0.0217 |
| CGGATTCA | 0.0469 |
| ACCACATG | 0.262 |
| TAGTCTGA | 0.218 |
| AGAGTCCG | -0.0962 |
| CCTAGTAC | 0.0265 |
| CTGAGTCC | 0.292 |
| AGAGAAGA | -0.148 |
| AAATAGTC | 0.0418 |
| AACCAACT | 0.0869 |
| AGGCACAT | 0.0884 |
| CGATTTTA | -0.0769 |
| ATGAAGTG | -0.149 |
| AACCCGTT | -0.0686 |
| CAGTACTC | 0.117 |

| Sequence | PBM E-score |
| --- | --- |
| GATGACTA | 0.447 |
| CGGGGTCC | -0.227 |
| CGATGAAA | -0.0595 |
| TAGCGTAA | -0.0878 |
| GCTAGTCC | -0.158 |
| TGACTCAA | 0.468 |
| GACACATA | 0.197 |
| ACTAGGCT | 0.154 |
| AAATCATG | 0.29 |
| ATGTCTAG | 0.12 |
| CCAATGAC | 0.285 |
| ACAGTTGG | -0.02 |
| GACTCCAA | 0.237 |
| GTGTCTTA | 0.0499 |
| ACTACTAC | 0.232 |
| ACTGACCC | 0.0589 |
| CGAGTTCC | 0.0292 |
| CACGAGTA | 0.0881 |
| GCTCAGTA | -0.0102 |
| GTGGGGTA | 0.22 |
| AATGATTC | 0.406 |
| CATCCGAG | 0.15 |
| GTAGTCCA | -0.0646 |
| CCAGGTTA | -0.0596 |
| ATGATGAC | 0.303 |

| Sequence | PBM E-score |
| --- | --- |
| CCGCCCGG | 0.0777 |
| ACGCGATG | 0.148 |
| GTATCATA | 0.288 |
| GGAAGTCA | 0.282 |
| TAAAGCAA | -0.0681 |
| AACCCTCC | -0.129 |
| AACCATGA | 0.351 |
| ACCCACAG | 0.157 |
| AATGGGTA | 0.0928 |
| TACGTTGA | 0.0682 |
| GCCATGAC | 0.0961 |
| AGTCAGTA | 0.323 |
| CATGCTGA | 0.275 |
| ACGATTAG | 0.045 |
| CGCGGTCC | -0.137 |
| ACTCCGAT | 0.1 |
| AGTCACTC | 0.428 |
| ACTATGAA | 0.0955 |
| CTCGTGAC | 0.273 |
| GGTGGTCA | 0.00378 |
| TAGCCTGA | 0.0109 |
| ATCATTAA | 0.0987 |
| ATTGTTTC | 0.217 |
| AAGAGTCT | 0.00073 |
| CTAGTGGA | -0.162 |

| Sequence | PBM E-score |
| --- | --- |
| CCCGCCAC | 0.321 |
| CTCATGAA | 0.0223 |
| ACCAGTCC | -0.0311 |
| CACCCTGA | 0.245 |
| AAACCCGC | 0.0774 |
| AAATAACG | -0.00647 |
| GCCCGCCA | 0.13 |
| ACGGTCAC | -0.0582 |
| AGCGGGGA | -0.0182 |
| CCTCATCG | 0.0284 |
| GGAGATCC | -0.0359 |
| GTTAGTCA | 0.43 |
| CACTCACA | 0.264 |
| GCACTTTA | -0.249 |
| AAACCAGT | 0.0233 |
| ATAGGCCA | -0.159 |
| CTGTCATA | 0.0334 |
| CCCGAGTC | 0.387 |
| GCCGTCTA | 0.00852 |
| ATGCCAGG | 0.0307 |
| CTCAACTA | 0.106 |
| GAGTGCCC | -0.0963 |
